Data as given in PMC11062922 (Nature Chemical Biology, 2023).
Where two headings read alike, the source gives them in different places.

Tested on: MAP2K2
Conditions: read-out: apparent Kd, n = 1

Lestaurtinib
potency estimated from few doses (compound concentrations:100 nM and 1000 nM (sheet 'Lestaurtinib' of Supplementary Table 1),run:Lestaurtinib_02407_R2,Plate:MR005): 143 nM | potency estimated from few doses (compound concentrations:100 nM and 1000 nM (sheet 'Lestaurtinib' of Supplementary Table 1),run:Lestaurtinib_02407_R3,Plate:MR005): 794 nM | potency estimated from few doses (compound concentrations:100 nM and 1000 nM (sheet 'Lestaurtinib' of Supplementary Table 1),run:Lestaurtinib_02422_R3,Plate:MR006): 1800 nM | potency estimated from few doses (compound concentrations:100 nM and 1000 nM (sheet 'Lestaurtinib' of Supplementary Table 1),run:Lestaurtinib_02437_R1,Plate:MR007): 159 nM | potency estimated from few doses (compound concentrations:100 nM and 1000 nM (sheet 'Lestaurtinib' of Supplementary Table 1),run:Lestaurtinib_02437_R2,Plate:MR007): 1370 nM | potency estimated from few doses (compound concentrations:100 nM and 1000 nM (sheet 'Lestaurtinib' of Supplementary Table 1),run:Lestaurtinib_02437_R3,Plate:MR007): 98.9 nM | potency estimated from few doses (compound concentrations:100 nM and 1000 nM (sheet 'Lestaurtinib' of Supplementary Table 1),run:Lestaurtinib_02438_R1,Plate:MR008): 1800 nM | potency estimated from few doses (compound concentrations:100 nM and 1000 nM (sheet 'Lestaurtinib' of Supplementary Table 1),run:Lestaurtinib_02438_R2,Plate:MR008): 876 nM | potency estimated from few doses (compound concentrations:100 nM and 1000 nM (sheet 'Lestaurtinib' of Supplementary Table 1),run:Lestaurtinib_02438_R3,Plate:MR008): 745 nM | potency estimated from few doses (compound concentrations:100 nM and 1000 nM (sheet 'Lestaurtinib' of Supplementary Table 1),run:Lestaurtinib_02443_R2,Plate:MR009): 782 nM | potency estimated from few doses (compound concentrations:100 nM and 1000 nM (sheet 'Lestaurtinib' of Supplementary Table 1),run:Lestaurtinib_02443_R3,Plate:MR009): 924 nM | potency estimated from few doses (compound concentrations:100 nM and 1000 nM (sheet 'Lestaurtinib' of Supplementary Table 1),run:Lestaurtinib_02473_R1,Plate:MR010): 838 nM | potency estimated from few doses (compound concentrations:100 nM and 1000 nM (sheet 'Lestaurtinib' of Supplementary Table 1),run:Lestaurtinib_02482_R1,Plate:MR011): 1400 nM | potency estimated from few doses (compound concentrations:100 nM and 1000 nM (sheet 'Lestaurtinib' of Supplementary Table 1),run:Lestaurtinib_02482_R2,Plate:MR011): 1360 nM | potency estimated from few doses (compound concentrations:100 nM and 1000 nM (sheet 'Lestaurtinib' of Supplementary Table 1),run:Lestaurtinib_02482_R3,Plate:MR011): 1300 nM | potency estimated from few doses (compound concentrations:100 nM and 1000 nM (sheet 'Lestaurtinib' of Supplementary Table 1),run:Lestaurtinib_02487_R3,Plate:MR012): 1300 nM | potency estimated from few doses (compound concentrations:100 nM and 1000 nM (sheet 'Lestaurtinib' of Supplementary Table 1),run:Lestaurtinib_02496_R3,Plate:MR013): 1430 nM | potency estimated from few doses (compound concentrations:100 nM and 1000 nM (sheet 'Lestaurtinib' of Supplementary Table 1),run:Lestaurtinib_02566_R2,Plate:MR014): 1240 nM | potency estimated from few doses (compound concentrations:100 nM and 1000 nM (sheet 'Lestaurtinib' of Supplementary Table 1),run:Lestaurtinib_02566_R3,Plate:MR014): 835 nM | potency estimated from few doses (compound concentrations:100 nM and 1000 nM (sheet 'Lestaurtinib' of Supplementary Table 1),run:Lestaurtinib_02572_R1,Plate:MR015): 1370 nM | potency estimated from few doses (compound concentrations:100 nM and 1000 nM (sheet 'Lestaurtinib' of Supplementary Table 1),run:Lestaurtinib_02577_R1,Plate:MR016): 1370 nM | potency estimated from few doses (compound concentrations:100 nM and 1000 nM (sheet 'Lestaurtinib' of Supplementary Table 1),run:Lestaurtinib_02577_R2,Plate:MR016): 883 nM | potency estimated from few doses (compound concentrations:100 nM and 1000 nM (sheet 'Lestaurtinib' of Supplementary Table 1),run:Lestaurtinib_02577_R3,Plate:MR016): 852 nM | potency estimated from few doses (compound concentrations:100 nM and 1000 nM (sheet 'Lestaurtinib' of Supplementary Table 1),run:Lestaurtinib_02584_R3,Plate:MR017): 1580 nM | potency estimated from few doses (compound concentrations:100 nM and 1000 nM (sheet 'Lestaurtinib' of Supplementary Table 1),run:Lestaurtinib_02601_R1,Plate:MR018): 728 nM | potency estimated from few doses (compound concentrations:100 nM and 1000 nM (sheet 'Lestaurtinib' of Supplementary Table 1),run:Lestaurtinib_02606_R1,Plate:MR019): 691 nM | potency estimated from few doses (compound concentrations:100 nM and 1000 nM (sheet 'Lestaurtinib' of Supplementary Table 1),run:Lestaurtinib_02606_R3,Plate:MR019): 1150 nM | potency estimated from few doses (compound concentrations:100 nM and 1000 nM (sheet 'Lestaurtinib' of Supplementary Table 1),run:Lestaurtinib_02624_R1,Plate:MR020): 976 nM | potency estimated from few doses (compound concentrations:100 nM and 1000 nM (sheet 'Lestaurtinib' of Supplementary Table 1),run:Lestaurtinib_02624_R2,Plate:MR020): 1760 nM | potency estimated from few doses (compound concentrations:100 nM and 1000 nM (sheet 'Lestaurtinib' of Supplementary Table 1),run:Lestaurtinib_02624_R3,Plate:MR020): 1490 nM | potency estimated from few doses (compound concentrations:100 nM and 1000 nM (sheet 'Lestaurtinib' of Supplementary Table 1),run:Lestaurtinib_02724_R1,Plate:MR021): 1320 nM | potency estimated from few doses (compound concentrations:100 nM and 1000 nM (sheet 'Lestaurtinib' of Supplementary Table 1),run:Lestaurtinib_02724_R2,Plate:MR021): 1510 nM | potency estimated from few doses (compound concentrations:100 nM and 1000 nM (sheet 'Lestaurtinib' of Supplementary Table 1),run:Lestaurtinib_02741_R3,Plate:MR023): 875 nM | potency estimated from few doses (compound concentrations:100 nM and 1000 nM (sheet 'Lestaurtinib' of Supplementary Table 1),run:Lestaurtinib_02748_R2,Plate:MR024): 1490 nM | potency estimated from few doses (compound concentrations:100 nM and 1000 nM (sheet 'Lestaurtinib' of Supplementary Table 1),run:Lestaurtinib_02752_R1,Plate:MR025): 842 nM | potency estimated from few doses (compound concentrations:100 nM and 1000 nM (sheet 'Lestaurtinib' of Supplementary Table 1),run:Lestaurtinib_02752_R2,Plate:MR025): 925 nM
